The record followed here is PubChem BioAssay (NCI).

Assay [1] is described as follows: NCI Yeast Anticancer Drug Screen. Data for the rad50 strain (AID 155).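 Also: 0% = growth of vehicle-only cultures of the same strain.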 The conditions noted are these: S. cerevisiae rad50 strain growth inhibition; at 50.0 µM; hits give high values. The gist of the method: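 Genetically altered yeast (DNA repair pathway); compound treatment; growth inhibition vs vehicle ctrl.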
The nature of assay [2]: NCI Yeast Anticancer Drug Screen. Data for the mec2-1 strain (AID 157). The conditions noted are these: S. cerevisiae mec2-1 strain, at 50.0 µM, hits give high values. The gist of the method: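 mec2-1 yeast strain, carrying an alteration in DNA damage repair or cell cycle control, was exposed to compounds; growth inhibition was measured relative to vehicle-treated controls.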

Assay [3] in a line: NCI Yeast Anticancer Drug Screen. Data for the sgs1 mgt1 strain (AID 161).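 Also: 0% = growth of cultures given vehicle only.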 The conditions noted are these: S. cerevisiae sgs1 mgt1 strain, at 50.0 µM, hits give high values. The gist of the method: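 Percent growth inhibition was derived by comparing compound-exposed mutant yeast with vehicle-exposed cultures. The strain carries alterations in DNA damage repair.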
Assay [4] can be described thus: NCI Yeast Anticancer Drug Screen. Data for the cln2 rad14 strain (AID 165).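 Also: 0% = growth equal to vehicle treated cultures.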 The conditions noted are these: S. cerevisiae cln2 rad14 strain, at 50.0 µM, hits give high values. The gist of the method: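 Yeast carrying cln2 and rad14 alterations (cell cycle control and DNA damage repair) were exposed to compounds. Growth inhibition was measured against vehicle-treated controls.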

Assay [5] is described as follows: NCI Yeast Anticancer Drug Screen. Data for the bub3 strain (AID 167). The conditions noted are these: S. cerevisiae bub3 mutant strain, at 50.0 µM, hits give high values. In outline:
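Yeast carrying a defined mutation is treated with each compound, and growth is compared with that of vehicle-exposed cells to give inhibition.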

Assay [6] in a line: NCI Yeast Anticancer Drug Screen. Data for the mlh1 rad18 strain (AID 175). The note with it: S. cerevisiae mlh1 rad18 strain growth inhibition; at 50.0 µM; hits give high values. In outline: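 Growth inhibition of the yeast strain was measured after compound exposure and expressed relative to vehicle-treated controls. The strain carries defined defects in DNA damage repair.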

Compounds without any hit were thinned out: in the full panel of roughly 79,000, 15% have a hit. A number with no mark means an inactive call. The source made the active and inactive calls. Rule as the data show it: active = growth inhibition above about 70%; inactive = the rest.

In the case of `CCc1ccccc1[N+](=O)[O-]`, the growth inhibition is 27.2% in assay [1]; 28.7% in assay [2]; 3.8% in assay [3]; 4.65% in assay [4]; 6.45% in assay [5]; 21.2% in assay [6].
Turning to `[Cl][Pt]([Cl])[Cl].[NH-]C1CN2CCC1CC2` (stereo not drawn), the growth inhibition was 19.9% in assay [1]; 19.4% in assay [2]; -13.8% in assay [3]; 22.4% in assay [4]; 2.2% in assay [5]; -7.55% in assay [6].
For the compound `CN1CCN(C)C1=Nc1ccccc1/C=C/C=C1C(=O)N(C)C(=O)N(C)C1=O`, the growth inhibition in assay [1] was 2.7%; in assay [2], 8.5%; in assay [3], 12.8%; in assay [4], 12.2%; in assay [5], -1.2%; in assay [6], 14.8%.
`O=S(=O)(F)c1ccccc1C[P+](c1ccccc1)(c1ccccc1)c1ccccc1`: the growth inhibition in assay [1] was 84.2% (active); in assay [2], 86% (active); in assay [3], 66%; in assay [4], 66.7%; in assay [5], 82.8% (active); in assay [6], 91% (active).
Consider `C=C1CC2C3CC=C4CC(OC(C)=O)CCC4(C)C3CCC2(C)C1=O` (stereo not drawn), for which the growth inhibition is 31.7% in assay [1]; 13.8% in assay [2]; 6.15% in assay [3]; 0.55% in assay [4]; 15.8% in assay [5]; 15.7% in assay [6].
In the case of `COC(=O)CN(CCCl)P1(=O)OCCCN1CCCl` (stereo not drawn), the growth inhibition was -17.4% in assay [1]; -1.1% in assay [2]; -5.5% in assay [3]; 0.2% in assay [4]; 10.3% in assay [5]; -4.8% in assay [6].
`CCC1(CCC(C)C)C(=O)NC(=O)N(c2ccccc2)C1=O` (stereo not drawn): the growth inhibition in assay [1] was 1.2%; in assay [2], -1.5%; in assay [3] it was -4.5%; in assay [4] it was 7.2%; in assay [5], 8.3%; in assay [6], -9.25%.
`CCCCCCCCCNP(=O)(OCc1ccccc1)N(CCCl)CCCl` (stereo not drawn): the growth inhibition in assay [1] is 55.5%; in assay [2], 37.2%; in assay [3] it was 40.2%; in assay [4] it was 34.8%; in assay [5], -0.4%; in assay [6], 26.4%.
`CC(Br)C(=O)C(CCN(C)C)(c1ccccc1)c1ccccc1` (stereo not drawn): the growth inhibition in assay [1] was 17.6%; in assay [2], -0.05%; in assay [3], 7.95%; in assay [4], -6.4%; in assay [5] it was 21.8%; in assay [6], 17.1%.
For the compound `CCOP(=O)(NC(C)(C)C)OCC`, the growth inhibition in assay [1] is -15.1%; in assay [2], -54%; in assay [3], -21.4%; in assay [4], 8%; in assay [5] it was -26.1%; in assay [6], -12.8%.
As to `C[Si]1(C)CCCC2(C1)C(=O)NC(=O)NC2=O`, the growth inhibition was -31.6% in assay [1]; -17.3% in assay [2]; -9% in assay [3]; -1.75% in assay [4]; -4.2% in assay [5]; -41.5% in assay [6].
For `O=C(c1ccc(Cl)cc1)N1CCOCC1`, the growth inhibition is -4.45% in assay [1]; -15.2% in assay [2]; -7.6% in assay [3]; -29.4% in assay [4]; -53% in assay [5]; -7.95% in assay [6].
In the case of `CC(C)CC1C(=O)NCCC(NC(=O)C(N)Cc2ccc(O)cc2)C(=O)NC(Cc2ccccc2)C(=O)NC(Cc2ccccc2)NC1=O` (stereo not drawn), the growth inhibition in assay [1] was -1.2%; in assay [2], -14.2%; in assay [3], -23.9%; in assay [4], 3.9%; in assay [5], -10.8%; in assay [6], -28.1%.
Turning to `NP(=O)(OCCC(OCc1ccccc1)OCc1ccccc1)N(CCCl)CCCl` (stereo not drawn), the growth inhibition is 54.6% in assay [1]; 9.1% in assay [2]; 54.6% in assay [3]; 48.5% in assay [4]; 6.2% in assay [5]; 31.8% in assay [6].
Take `C1CC[N+]2=C(C1)OCCC2`: the growth inhibition in assay [1] is 12.1%; in assay [2], -2.15%; in assay [3], 6.75%; in assay [4], -17.2%; in assay [5], -1.9%; in assay [6], 4.25%.
Turning to `N.N.N.N.N.N.[Br-].[Co+3]`, the growth inhibition in assay [1] was -0.9%; in assay [2], 7.7%; in assay [3] it was -34.2%; in assay [4] it was 6.3%; in assay [5], -1.2%; in assay [6], 22.6%.
On to `Cc1ccc(NC(=O)c2cc3ccccc3cc2O)c(C)c1`, for which the growth inhibition in assay [1] is 17.1%; in assay [2], -16.1%; in assay [3], 20.7%; in assay [4] it was 8.75%; in assay [5], 17.9%; in assay [6], 21.8%.
Consider `CC1(C)OC2OCCC(N=[N+]=[N-])C2O1` (stereo not drawn), for which the growth inhibition was 0.85% in assay [1]; -5.35% in assay [2]; -0.95% in assay [3]; -29.8% in assay [4]; -0.75% in assay [5]; -4.4% in assay [6].
With `O=C(NC1CCCCC1)C(Cl)(Cl)Cl`, the growth inhibition was -3.1% in assay [1]; -18.3% in assay [2]; -1.85% in assay [3]; -52% in assay [4]; -4.75% in assay [5]; -5.2% in assay [6].
Regarding `CCN(CC)P(=O)(N1CC1(C)C)N1CC1(C)C` (stereo not drawn), the growth inhibition in assay [1] is 1.85%; in assay [2], 0.75%; in assay [3], 1.4%; in assay [4], 2.35%; in assay [5], -4.6%; in assay [6] it was 1.35%.
For the compound `CC1(C[N+](C)(C)C)COC(C)(C)O1` (stereo not drawn), the growth inhibition in assay [1] was -3.95%; in assay [2], 11.6%; in assay [3], 5.25%; in assay [4] it was -2.85%; in assay [5], 5.3%; in assay [6], 3.95%.
For `COP1(=S)OCC2OC(n3cc(C)c(=O)[nH]c3=O)CC2O1` (stereo not drawn), the growth inhibition in assay [1] is 0.55%; in assay [2], -17.2%; in assay [3] it was -12.8%; in assay [4], -9.1%; in assay [5] it was 23.1%; in assay [6], -9.25%.
As for `CC(C)=CC1C(C(=O)OCc2cc3c(cc2Cl)OCO3)C1(C)C` (stereo not drawn), the growth inhibition was 8.65% in assay [1]; 12.1% in assay [2]; -15.2% in assay [3]; -48.9% in assay [4]; 14.9% in assay [5]; -3.9% in assay [6].
As to `[Cl][Rh]([Cl])([Cl])[Cl].[NH-]CC[NH-]`, the growth inhibition in assay [1] is 17.2%; in assay [2] it was 15%; in assay [3], 15.7%; in assay [4], -17.4%; in assay [5], -9.95%; in assay [6], 8.55%.
For the compound `C=CCc1cc(OC)c2c(c1OC)OCO2`, the growth inhibition was 6.3% in assay [1]; 8.95% in assay [2]; -0.7% in assay [3]; 2.05% in assay [4]; -1.9% in assay [5]; 7.05% in assay [6].
Consider `CCC(=O)OC1(c2ccccc2)CCN(CCC(=O)c2ccccc2)CC1`, for which the growth inhibition was 45.5% in assay [1]; 28.4% in assay [2]; 36.8% in assay [3]; 19.2% in assay [4]; 36.8% in assay [5]; 25.9% in assay [6].
Take `NC(CCSCCF)C(=O)O` (stereo not drawn): the growth inhibition in assay [1] was 36.9%; in assay [2] it was 8.6%; in assay [3] it was 12.8%; in assay [4], -2.65%; in assay [5], 24.4%; in assay [6] it was 35%.
`CC(C)NCC(O)c1ccc(Cl)c(Cl)c1` (stereo not drawn): the growth inhibition is -28.6% in assay [1]; -40% in assay [2]; -14% in assay [3]; 7.25% in assay [4]; -27.2% in assay [5]; -33.8% in assay [6].
As to `[N-]=[N+]=CC(=O)CCC(=O)C=[N+]=[N-]`, the growth inhibition in assay [1] was 10.2%; in assay [2], -24%; in assay [3], -27.1%; in assay [4] it was -19.5%; in assay [5], -20.6%; in assay [6], -67.8%.
On to `CC1CC(O)C(=O)C(O[C@@H]2C[C@@H]3CC[C@@H]4[C@H](CC[C@]5(C)C(C6=CC(=O)OC6)CC[C@]45O)[C@@]3(C=O)C[C@H]2O)O1` (stereo partly drawn), for which the growth inhibition is 7.95% in assay [1]; 8.5% in assay [2]; -8.1% in assay [3]; -2.6% in assay [4]; -12.8% in assay [5]; -42.9% in assay [6].
For `O=Cc1ccccc1O.O=Cc1ccccc1O.[Cu]`, the growth inhibition in assay [1] was 86.2% (active); in assay [2], 72.8% (active); in assay [3], 88.9% (active); in assay [4], 55.4%; in assay [5], 70.2% (active); in assay [6] it was 92.6% (active).
Turning to `Cc1c([As](=O)(O)O)ccc2nc3c(C)c([As](=O)(O)O)ccc3nc12`, the growth inhibition was 24.5% in assay [1]; 1.25% in assay [2]; 15.4% in assay [3]; 9.25% in assay [4]; 2.4% in assay [5]; 21.6% in assay [6].
Turning to `O=C(O)c1ccc([N+](=O)[O-])c([N+](=O)[O-])c1`, the growth inhibition in assay [1] was 22.2%; in assay [2], 4.95%; in assay [3], 32.9%; in assay [4] it was 7.05%; in assay [5] it was 10%; in assay [6], 24.6%.
Regarding `Cn1cnc([N+](=O)[O-])c1C(=O)O` (tested in a mixture with another compound), the growth inhibition is -18.2% in assay [1]; -3.55% in assay [2]; -6.65% in assay [3]; -18.4% in assay [4]; 27.3% in assay [5]; -1% in assay [6].
Consider `NCCc1ccccc1`, for which the growth inhibition was 0.15% in assay [1]; -20.6% in assay [2]; 1.5% in assay [3]; -17.4% in assay [4]; -18.3% in assay [5]; -9.9% in assay [6].
`C=C(C)C1(CCC)C(=O)NC(=S)NC1=O`: the growth inhibition in assay [1] was 23.4%; in assay [2] it was 19.7%; in assay [3], 17.6%; in assay [4], 25.6%; in assay [5] it was 4.35%; in assay [6], 22.4%.
In the case of `COc1ccc2c(c1OC)C(=O)O[C@@H]2[C@H]1c2cc3c(cc2CCN1C)OCO3`, the growth inhibition in assay [1] was -8.75%; in assay [2], -4.8%; in assay [3], 0.95%; in assay [4], 6.75%; in assay [5], 4.8%; in assay [6], -43.5%.
With `OC1CCN(C2(c3ccccc3)CCCCC2)CC1`, the growth inhibition is -13.9% in assay [1]; 1.45% in assay [2]; -1.85% in assay [3]; -4.25% in assay [4]; -6.1% in assay [5]; 0.15% in assay [6].
